# The list is not random: actives were taken first. Their share in the collection is about 10%.
# CtBP-E1A blk – qHTS Assay for Inhibitors of the CtBP/E1A Interaction | AID 651724, 2012 | CtBP / adenovirus E1A interaction (AlphaScreen) | activity change, % (test concentration not listed) | 340,000 compounds, 0.49% hits | AlphaScreen GST-E1A/His-CtBP binding, 1536-well; active compounds read low; in the data active = activity change below about -65%; inconclusive = mostly about -30% to -63%; note: % is set by controls: 0 for no effect and ±100 for the full control effect
#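 GST-E1A and His-tagged CtBP (125 nM each as 5X stock) were preincubated with pin-transferred compound for 2 h at 37 °C in the dark, then glutathione donor and nickel acceptor beads were added for 1 h before AlphaScreen reading.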
# BAZ2B block – qHTS Assay for Inhibitors of BAZ2B; 360,000 compounds, 4.4% hits; Potency, µM (titrated, usually from 114 µM), inactives show at the highest dose activity change, negative = inhibition, usual class: inhibitors; AID 504333, 2011; Bromodomain adjacent to zinc finger domain protein 2B (Homo sapiens), Q9UIF8; AlphaScreen BAZ2B-H3K14Ac peptide displacement; note: potency is the fitted concentration of half-maximal effect; % is set by controls: 0 for no effect and ±100 for the full control effect; nearly all actives have a fitted effect of over 60% in size
#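 Multi-concentration screen (max 110 uM) measuring displacement of acetylated histone H3 peptide from BAZ2B by AlphaScreen, using 50 nM protein, 50 nM peptide and 10 ug/mL streptavidin donor plus Ni-chelate acceptor beads.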
# JMJD2A Tudor – qHTS Assay for Inhibitors of JMJD2A-Tudor Domain | 390,000 compounds, 4.4% hits | AlphaScreen JMJD2A-Tudor / H3K4me3 peptide binding | Potency, µM (highest dose often 114 µM), inactives show at the highest dose activity change, negative = inhibition, actives largely listed as inhibitors | Lysine-specific demethylase 4A (Homo sapiens), O75164; note: potency is the fitted concentration of half-maximal effect; % is set by controls: 0 for no effect and ±100 for the full control effect; nearly all actives have a fitted effect of over 50% in size
# G9a block – qHTS Assay for Inhibitors of Histone Lysine Methyltransferase G9a; AID 504332, 2011; 350,000 compounds, 8.8% hits; Potency, µM (highest dose often 102 µM), without a hit: at the top dose activity, negative = inhibition, most hits filed as inhibitors; G9a H3K9 monomethylation, AlphaScreen, 2 h; note: potency is the fitted concentration of half-maximal effect; % is set by controls: 0 for no effect and ±100 for the full control effect; nearly all actives have a fitted effect of over 75% in size
# Target sequence (Q96KQ7 913-1193 limits assumed): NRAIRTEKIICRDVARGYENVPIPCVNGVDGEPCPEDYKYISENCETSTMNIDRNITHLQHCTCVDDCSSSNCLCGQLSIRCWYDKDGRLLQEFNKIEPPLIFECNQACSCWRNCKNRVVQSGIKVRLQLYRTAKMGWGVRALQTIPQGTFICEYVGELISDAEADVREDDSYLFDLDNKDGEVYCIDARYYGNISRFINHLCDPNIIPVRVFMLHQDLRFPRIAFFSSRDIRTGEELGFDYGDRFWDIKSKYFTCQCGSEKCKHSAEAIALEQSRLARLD
#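 G9a (20 nM) was preincubated 15 min with compound, then reacted 2 h at room temperature with 500 nM biotin-H3K9 peptide and 20 µM SAM. Monomethyl-H3K9 detected by AlphaScreen using anti-H3K9me1 antibody.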
# Six1-Eya2 inh – qHTS Assay for Inhibitors of the Six1/Eya2 Interaction; Homeobox protein SIX1 (Homo sapiens) + Protein phosphatase EYA2 (Homo sapiens), …; AlphaScreen GST-Six1/His-Eya2 binding, biochemical; active compounds read low; activity change, % (test concentration not listed); 360,000 compounds, 0.56% hits; AID 651725, 2012; in the data active = activity change below about -65%; inconclusive = mostly about -30% to -63%; note: % is set by controls: 0 for no effect and ±100 for the full control effect
#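 GST-Six1 + His-Eya2 (5X stock: 250/500 nM); Tris pH 8.0, 300 mM NaCl, 0.05% BSA, 0.02% Tween 20; GSH donor/Ni acceptor beads; 1 h 37 °C dark; AlphaScreen readout.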
# HP1b chromo inh – HTS for Inhibitors of HP1-beta Chromodomain Interactions with Methylated Histone Tails. AlphaScreen HP1-beta / biotin-H3K9me3 peptide binding. Potency, µM (series often up to 114 µM), without a hit: at the top dose activity change, negative = inhibition, usual class: inhibitors. 390,000 compounds, 0.56% hits; note: potency is the fitted concentration of half-maximal effect; nearly all actives have a fitted effect of over 70% in size
# Target sequence (P83916 whole entry, looked up): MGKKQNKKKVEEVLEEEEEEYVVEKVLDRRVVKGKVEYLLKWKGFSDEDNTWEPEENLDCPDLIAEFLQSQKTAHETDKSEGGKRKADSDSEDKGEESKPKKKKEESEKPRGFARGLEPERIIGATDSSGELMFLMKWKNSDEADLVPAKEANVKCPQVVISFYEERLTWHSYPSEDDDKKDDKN
#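 HP1-beta protein (50 nM final) preincubated 30 min at room temperature with biotinylated H3(1-18)K9me3 peptide (50 nM) in PBS pH 7.4, 0.01% Tween-20, then compound added for 30 min. AlphaScreen streptavidin donor/nickel chelate acceptor beads (10 ug/mL final), 30 min dark, luminescence read.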
# * hit, by the source's call; ? = inconclusive; / = not tested or not shown; [ ] = remark or other dose. Unless noted, calls come from the whole dose curve; as a rule, active = well fitted inhibition curve with a large enough effect; inconclusive = small, poorly fitted or top-dose-only effect; inactive = no such curve, though single readings can be large or run the other way.
SMILES,CtBP-E1A blk,BAZ2B block,JMJD2A Tudor,G9a block,Six1-Eya2 inh,HP1b chromo inh
CC(=O)N1CCN(c2ccc(NCc3ccccc3)cc2)CC1,-3,?,?,14µM*,-13,-8%
CC(C)OCCCN(Cc1ccco1)C(=O)c1cc2c(s1)-c1ccccc1OC2,/,102%,114%,144%[59 µM],/,154%
CCOC(=O)c1cccc(NS(=O)(=O)c2cc(-c3cnc(C4CC4)o3)ccc2C)c1,/,-26%,-26%,-7%[12.7 µM],/,15%
Cc1c(C(=O)NCc2c(F)cc(F)cc2F)oc2ccc(S(=O)(=O)N3CCOCC3)cc12,9,7%,22µM*,3%[59 µM],-4,-4%
CCn1ncc(NC(=S)Nc2ccc3c(c2)OCO3)c1C(N)=O,-1,-32%,-3%,20µM*,7,-11%
Cn1c(SCc2n[nH]c(=S)o2)nnc1-c1ccccc1,3,1%,?,?,-3,30%
COc1ccc(CCNC(=O)C(=O)NCc2ccccn2)cc1,9,-25%,-12%,50µM*,3,15%
Cc1nc2sc(C(c3ccco3)N3CCN(c4cccc(Cl)c4)CC3)c(O)n2n1 (centres undefined),5,?,?,13µM*,-14,-17%
Nc1nc2ccc(C(=O)NCCOC(=O)C3CCCCC3)cc2s1,/,-13%,-14%,?,-77*,6%
Cc1ccc(-c2nc3ccc(C)cn3c2CC2CCCCC2)cc1,-24,/,/,/,12,/
Cc1ccc2nc(Nc3ccc(C)c(C)c3)c3nncn3c2c1,6,3%,-16%,3%,4,26%
O=c1nc(N2CCCC2)nc(Nc2ccccc2)[nH]1,-1,3%,-25%,-7%[12.7 µM],-13,6%
CNC1C(O)C(O[C@H]2C(O)[C@@H](OC3OC(CN)=CCC3N)[C@H](N)C[C@@H]2N)OC[C@]1(C)O (some centres undefined),/,/,/,-4%[2.33 µM],/,/
Cc1cc(NC(=O)CSc2ncccn2)no1,5,-8%,?,?,-7,3%
CCS(=O)(=O)N1CC(=O)N(c2ccc(Cl)cc2)C(C)(C(=O)NC2CCCCC2)C1 (centres undefined),/,2%,5%,2%[59 µM],/,44%
COC(=O)c1c(NC(=O)C2(C)Cc3ccccc3C(=O)O2)sc2c1CCCC2 (centres undefined),-2,-29%,-20%,20µM*,-13,?
COc1ccc(C2CC=C(C(C)=O)CN2S(=O)(=O)c2ccc(Cl)cc2)cc1 (centres undefined),2,/,/,/,-3,/
Cc1cc(C(=O)CSc2nnc(-c3cccs3)n2Cc2ccccc2)c(C)n1C,-20,/,?,?,-25,-22%
CCn1c2ccccc2c2cc(/C=N/O)ccc21,/,-11%,-20%,-4%,3,37%
Cn1cnnc1SC1CCCCC1NS(=O)(=O)c1ccc(Cl)cc1 (centres undefined),12,?,-9%,13µM*,4,22%
N#Cc1nc(-c2cccs2)oc1N1CCN(c2ccccc2)CC1,-12,?,?,8.9µM*,?,-20%
CN(C)c1ncc2nc(CCc3ccccc3)c(=O)n(-c3ccccc3)c2n1,/,/,/,-2%[12.7 µM],/,/
COc1cccc(CNC(=O)[C@H](CCSC)NC(=O)N2CCn3c2nc2ccccc23)c1,-8,?,-22%,50µM*,-4,24%
CC1=C(c2ccc(C)c(C)c2)S(=O)(=O)N=C1N1CCC(C(=O)NCCc2ccc(Cl)cc2)CC1,/,6%,-10%,25%[59 µM],/,66%
O=C(CNC(=O)Cc1ccccc1)N=Nc1c(O)[nH]c2ccccc12,-2,-3%,-7%,-14%,-2,26%

# Source: PubChem (National Center for Advancing Translational Sciences (NCATS))
